TEAD-YAP block = TEAD-YAP interaction inhibition, primary screen, TEAD-YAP interaction inhibitor project, luminescence, HEK-TIYL cells. TEAD-Gal4/YAP UAS-luciferase luminescence. inhibition, % at 9.12 µM. actives 1.4% (n = 640,000). AID 1259422, 2018; in the data active = inhibition above about 32%;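 note: 0% = median of test compound wells and 100% = reference inhibitor wells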
FBW7 activator = FBW7 E3 ligase activators, primary screen, biochemical, AlphaScreen, human | normalized activity (activation), % at 26.1 µM | AlphaScreen FBW7–phospho-cyclin E peptide binding, activator screen | actives 0.13% (n = 650,000); in the data active = normalized activity above about 1.9%;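 note: purified mutant Fbw7 with reduced substrate affinity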
GPR151 activ = activators of human GPR151, primary screen, cell-based, PathHunter beta-arrestin, luminescence; G-protein coupled receptor 151 (Homo sapiens), Q8TDV0; PathHunter beta-arrestin GPR151 cells; activation, % at 11.2 µM; actives 1% (n = 650,000); AID 1508602, 2020; in the data active = activation above about 4.9%;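 note: 0% = median of compound wells and 100% = cells with positive control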
MITF primary = MITF inhibitors, primary screen, biochemical, AlphaScreen, human; Microphthalmia-associated transcription factor (Homo sapiens), O75030; AlphaScreen MITF homodimerization, bead proximity signal; inhibition, % at 2.6 µM; actives 0.91% (n = 650,000); in the data active = inhibition above about 50%;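 note: 0% = vehicle wells with protein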
Target sequence (O75030 whole entry, looked up): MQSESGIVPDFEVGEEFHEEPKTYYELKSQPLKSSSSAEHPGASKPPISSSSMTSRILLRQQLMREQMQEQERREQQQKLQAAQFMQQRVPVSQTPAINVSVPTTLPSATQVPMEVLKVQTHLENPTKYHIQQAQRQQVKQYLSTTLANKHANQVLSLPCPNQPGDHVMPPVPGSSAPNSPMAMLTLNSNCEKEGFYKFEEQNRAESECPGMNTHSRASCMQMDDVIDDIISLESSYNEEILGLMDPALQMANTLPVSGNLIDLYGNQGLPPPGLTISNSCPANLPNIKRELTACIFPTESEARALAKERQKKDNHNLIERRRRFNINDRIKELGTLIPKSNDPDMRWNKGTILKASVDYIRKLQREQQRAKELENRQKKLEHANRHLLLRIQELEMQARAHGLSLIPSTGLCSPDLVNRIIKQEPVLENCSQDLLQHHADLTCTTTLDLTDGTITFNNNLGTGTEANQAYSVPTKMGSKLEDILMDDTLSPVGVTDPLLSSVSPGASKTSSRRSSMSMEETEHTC
MITF inh conf = MITF inhibitors, retest of hits, confirmation, biochemical, AlphaScreen, triplicate; inhibition, % at 2.6 µM; shares compounds with MITF primary; actives 16% (n = 4,700); AlphaScreen MITF homodimerization, biotin/His-MITF beads;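 active = inhibition above a cutoff derived from the DMSO control wells, cut at about 28% in these data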;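 note: 0% = MITF dimer wells with DMSO only; inhibitors lower the bead chemiluminescence by keeping MITF from dimerizing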
AS interf DR = AlphaScreen optical interference compounds, dose response, counter-screen, biochemical, HTS | shares compounds with MITF primary | AlphaScreen optical interference counterscreen, cell-free | IC50, µM | actives 6% (n = 480) | AID 1259373, 2018; call rule not given here
AlphaScreen intf2 = AlphaScreen optical interference compounds, counter-screen for MITF inhibitor project, biochemical, triplicate. inhibition, % at 2.6 µM. actives 7.6% (n = 4,700). shares compounds with MITF primary. LysRS AlphaScreen counterscreen, signal interference;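 active = inhibition above a cutoff derived from the DMSO control wells, cut at about 30% in these data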
* marks the source's active call; other numbers are inactive results; nt = no result shown. An excerpt weighted towards active compounds, which were near 3.5% of everything screened.

SMILES	TEAD-YAP block	FBW7 activator	GPR151 activ	MITF primary	MITF inh conf	AlphaScreen intf2	others
COc1ccc(/C=C/C=C2/NC(=O)N(c3cccc(Cl)c3)C2=O)cc1	-7.8	0.1	-1.4	8.2	nt	nt
CCN1CCCC1CNC(=O)C1CCN(c2nc3c(C)cc(C)cc3s2)CC1 (stereo not drawn)	3.3	0.3	0.1	9.1	nt	nt
Cc1cc(C=C2C(=O)c3ccccc3C2=O)c(C)n1-c1ccc(S(N)(=O)=O)cc1	5.6	-0.2	0.9	-5.9	nt	nt
Cc1cc2c(c(=O)[nH]1)C(=O)O/C2=C\c1ccc(C)o1	-0.7	-0.7	-0.6	54.9*	70.3*	6.6	AS interf DR=>6.86
CCOC(=O)c1sc2nc(Cc3ccccc3)nc(NCc3ccc(Cl)cc3)c2c1C	19.0	0.3	-0.6	18.4	nt	nt
Cc1cccc(OCC(O)CNCCCn2ccnc2)c1 (stereo not drawn)	11.3	0.0	-0.7	65.4*	0.1	0.6
COc1ccc(CN2CCN(S(=O)(=O)c3ccc([N+](=O)[O-])cc3)CC2)cc1	-2.4	-0.1	-0.1	52.6*	15.5	14.5
NC(=O)c1ccc(NC(=O)CN2CCN(S(=O)(=O)c3ccc(Cl)cc3)CC2)cc1	1.9	0.1	0.5	19.4	nt	nt
Cc1ccc(C(=O)Nc2sc3c(c2C(=O)O)CCCC3)o1	39.6*	0.0	-6.0	-11.0	nt	nt
COc1cc(C)c(C(C)C)cc1S(=O)(=O)N1CCCCC1	-5.7	0.0	0.5	-16.8	nt	nt
Cc1cccc(NC(=O)c2sc3nc(C)nc(N4CCOCC4)c3c2C)c1	-9.0	0.1	1.2	9.4	nt	nt
CCN1C(=O)N/C(=C/c2cc(C)n(-c3ccc(C)cn3)c2C)C1=O	-19.1	-0.1	-0.6	2.8	nt	nt
Cc1cc(C)n(CCCNCC(O)COc2ccc(C(=O)c3ccccc3)cc2)n1 (stereo not drawn)	10.8	-0.1	-0.2	59.9*	-1.6	4.9
COc1cc(CN2CCCCC2)c([N+](=O)[O-])cc1OC	6.5	0.2	0.3	-6.5	nt	nt
Cc1ccc(OCCN2CCN(C)CC2)c([N+](=O)[O-])c1	-10.0	-0.1	2.2	75.9*	-9.2	0.2
c1ccc(-c2cc(N3CCOCC3)nc(-c3ccccn3)n2)nc1	45.2*	-1.0	-0.8	113.2*	116.6*	100.3*
CCOc1ccc(N(C(C)C(=O)Nc2ccc(Cl)cc2C)S(C)(=O)=O)cc1 (stereo not drawn)	6.0	0.6	0.6	10.2	nt	nt
c1ccc(CN2CCC(Nc3nccc(NC4CC4)n3)CC2)cc1	1.1	0.4	-0.9	8.3	nt	nt
CC(=O)OC1C2CC(C1Br)C(C(F)(F)F)(C(F)(F)F)N2 (stereo not drawn)	-3.7	-0.1	-0.2	55.2*	-4.1	-2.0
COc1ccc(OC)c(CN2CCN(Cc3cc(OC)c(OC)cc3[N+](=O)[O-])CC2)c1	3.8	-0.2	0.3	72.0*	11.1	18.3
COc1ccc(OC)c(CN2CCN(CCCc3ccccc3)CC2)c1	0.0	-0.1	0.9	65.7*	0.5	-3.4
CSc1ccc(C(Nc2ccccn2)c2ccc3cccnc3c2O)cc1 (stereo not drawn)	77.9*	-1.0	0.5	8.1	nt	nt
CC(C)CCC1(C2CCN(Cc3cnn(C)c3)CC2)NC(=O)NC1=O (stereo not drawn)	-6.2	-0.1	-0.4	-14.2	nt	nt
COC(=O)c1ccc(CSc2nc(C)[nH]c2[N+](=O)[O-])o1	-0.3	-0.2	2.4	-15.6	nt	nt
Cc1ccc(CNC(=O)Cn2c(=O)n(CCC(C)C)c(=O)c3cccnc32)cc1	0.0	0.0	0.0	1.6	nt	nt
SMILES	TEAD-YAP block	FBW7 activator	GPR151 activ	MITF primary	MITF inh conf	AlphaScreen intf2	others
CNC(=S)NNC(=O)C(=O)NNC(=S)NC	1.1	-1.2	-0.1	79.1*	11.1	74.1*
O=C(Cc1ccccn1)N1CCc2c([nH]c3ccccc23)C1c1ccccn1 (stereo not drawn)	6.8	0.0	2.2	-5.7	nt	nt
O=C(NCc1cccnc1)c1cccc(-n2c(=S)[nH]c3cc(Cl)ccc3c2=O)c1	9.0	-0.2	0.3	-1.7	nt	nt
COc1cc(/C=C2/NC(=O)NC2=O)c(Br)cc1O	9.5	0.0	0.4	-2.2	nt	nt
COc1ccccc1CN1CCN(Cc2ccco2)CC1	-6.0	0.2	0.2	77.4*	-0.4	11.9
COc1ccc(C(=O)N(CCCN2C(=O)c3cccc4cccc(c34)C2=O)c2ccc(C)cc2)cc1	2.3	0.1	0.0	-4.0	nt	nt
CCN(C(=O)c1cnc2n(c1=O)CCS2)c1ccccc1	-8.4	-0.1	2.8	51.4*	6.8	9.4
COc1ccc(NC(=O)CCCCCn2c(SCC(=O)Nc3ccccc3OC)nc3ccsc3c2=O)cc1	4.8	-0.1	-0.9	4.6	nt	nt
CCCCN1C(=O)NC2NC(=O)NC21 (stereo not drawn)	10.6	-1.4	0.3	94.3*	85.8*	54.3*
O=C(c1ccncc1)N1CCN(Cc2ccccc2C(F)(F)F)CC1	0.3	-0.5	-0.5	69.5*	-11.9	-5.5
CC(C)n1cnc2c(NCCc3ccc(O)cc3)nc(-c3ccc(C(=O)NC4CC4)cc3)nc21	24.8	0.6	-1.3	13.5	nt	nt
COCc1cc(=O)[nH]c(Nc2nc3ccccc3o2)n1	-0.3	-1.2	-0.7	64.6*	75.0*	100.6*
CCN(CC)CCCNCc1ccc(Cl)cc1	-9.3	0.1	-0.3	51.2*	-4.5	0.3
COc1ccc(N(C)C(=O)CCc2nc(-c3ccc(C)cc3)no2)cc1	11.8	0.0	-0.6	55.8*	9.7	-4.5
O=C(Nc1cccc(Cl)c1)Oc1ccc2oc(=O)sc2c1	14.1	-0.1	0.8	1.0	nt	nt
COCCNC(=S)N(C)c1ccc(O)cc1	-1.8	-0.2	2.3	-7.4	nt	nt
c1cc2c(cc1CNCC1CCCCC1)OCO2	-8.1	0.0	-0.9	58.2*	9.1	10.9
Cc1cc(C)c(C)c(OCCNC(C)(C)C)c1	9.6	0.1	0.5	14.0	nt	nt
Ic1ccc(OCCNC2CCCC2)cc1	12.3	0.1	-0.8	59.2*	-19.0	-3.4
O=C(c1cccnc1)N1CCN(Cc2ccccc2[N+](=O)[O-])CC1	4.5	-0.2	-1.0	82.3*	-2.2	-2.8
O=C1N[C@@H](CC2CCCCC2)C(=O)N2CCN(C(=O)c3cc(F)c(F)cc3F)C[C@H]12	1.9	0.2	0.1	4.7	nt	nt
CN(C)C(=O)C1C2NC(=S)N(c3ccc(Br)cc3)C1(C)Oc1ccc(Cl)cc12 (stereo not drawn)	8.3	-0.1	-0.9	68.1*	22.8	10.3
C=C(C)Cn1c(COc2ccc(C)cc2)n[nH]c1=S	-0.5	0.0	0.3	-5.6	nt	nt
Cc1ccc2cc(/C=C3\N=C(c4ccccc4)OC3=O)c(N(C)C)nc2c1	3.0	0.2	-0.7	-4.2	nt	nt
O=C(CSc1ccc(F)cc1)N1CCN(c2nc3ccccc3s2)CC1	-0.7	0.5	-2.7	2.9	nt	nt

Screening data deposited in PubChem by The Scripps Research Institute Molecular Screening Center.
